According to PubChem BioAssay (EPA / NIEHS):
Values joined by “and” are separate entries in the source; they are usually repeats but may differ in a detail not shown here. Identical values can stand only once. Records with an inconclusive call do not appear. More than one record can exist for a structure, and the calls need not agree. Active and inactive are the calls of the source. Rule for the calls: active = hit-call score of the fitted dose curve at least 0.9, where 1 is the maximum; inconclusive = response in the unintended direction; inactive = score below 0.9.

Legend:
[1] = TOX21_p53_BLA_p2_viability: Viability Assessment in the Tox21 HCT-116 p53 Agonism Beta-lactamase Assay, Phase 2 (AID 2283591);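 note: compound exposure lasted 16 h at 37 °C; actives lower the ATP signal meaning cytotoxicity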
Procedure, shortened: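 Cytotoxicity readout: CellTiter-Glo ATP luminescence, 30 min at room temperature, after the beta-lactamase read. Cells were HCT116 exposed 16 h at 37C to compounds pin-transferred at 217-fold dilution from DMSO stocks.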

[2] = target: Cellular tumor antigen p53 (Homo sapiens) (UniProt P04637); assay: TOX21_p53_BLA_p2_ratio: Tox21 HCT-116 p53 Agonism Beta-lactamase Assay, Ratio, Phase 2 (AID 2283592)
Sequence of Cellular tumor antigen p53 (Homo sapiens) (P04637 whole entry, looked up): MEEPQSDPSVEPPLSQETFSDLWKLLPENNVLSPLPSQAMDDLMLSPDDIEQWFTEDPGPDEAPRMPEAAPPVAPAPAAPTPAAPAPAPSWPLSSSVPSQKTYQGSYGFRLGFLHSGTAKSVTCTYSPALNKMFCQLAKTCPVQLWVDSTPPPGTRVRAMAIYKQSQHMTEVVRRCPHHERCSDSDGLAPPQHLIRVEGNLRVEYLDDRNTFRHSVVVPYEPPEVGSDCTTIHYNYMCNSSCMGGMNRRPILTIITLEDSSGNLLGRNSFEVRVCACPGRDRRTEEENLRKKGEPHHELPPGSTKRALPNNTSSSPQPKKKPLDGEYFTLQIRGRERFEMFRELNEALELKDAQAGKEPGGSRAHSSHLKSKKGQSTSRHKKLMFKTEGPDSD
Procedure, shortened: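 Gain-of-signal p53 agonism was scored from the beta-lactamase FRET ratio (460/530 nm, 405 nm excitation) in HCT116 cells treated 16 h at 37C, 5% CO2, with DMSO serving as negative control and baseline.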

[3] = TOX21_p53_BLA_p3_viability: Viability Assessment in the Tox21 HCT-116 p53 Agonism Beta-lactamase Assay, Phase 3 (AID 2283593);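 note: cells exposed to compound for 16 h before reading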
Procedure, shortened: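 Cellular ATP was quantified by CellTiter-Glo luminescence, read after 30 min at room temperature. Beforehand, HCT116 cells (4000/well) received compound 5 h post-seeding, 217-fold diluted from DMSO, then incubated 16 h at 37C.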

[4] = target: Cellular tumor antigen p53 (Homo sapiens) (UniProt P04637); assay: TOX21_p53_BLA_p3_ratio: Tox21 HCT-116 p53 Agonism Beta-lactamase Assay, Ratio, Phase 3 (AID 2283596)
Procedure, shortened: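 HCT116 p53-bla cells (4000/well) given compound in DMSO (217-fold dilution) after 5 h, incubated 16 h at 37C. CCF4-AM substrate 2 h at room temperature; 460/530 nm emission ratio, gain fitted against DMSO.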

[5] = TOX21_p53_BLA_p4_viability: Viability Assessment in the Tox21 HCT-116 p53 Agonism Beta-lactamase Assay, Phase 4 (AID 2283597);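 note: hits lower the luminescence signal meaning cytotoxicity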
Procedure, shortened: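 Following a 16 h exposure at 37C, the treated HCT116 wells were first read for the FRET ratio. They were then lysed with CellTiter-Glo, and ATP luminescence was recorded after 30 min at room temperature.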

[6] = target: Cellular tumor antigen p53 (Homo sapiens) (UniProt P04637); assay: TOX21_p53_BLA_p5_ratio: Tox21 HCT-116 p53 Agonism Beta-lactamase Assay, Ratio, Phase 5 (AID 2283599)
Procedure, shortened: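 Beta-lactamase reporter ratio (blue 460 nm over green 530 nm, 405 nm excitation) after 2 h CCF4-AM loading, in HCT-116 cells exposed 16 h at 37 C to compounds pinned at 217-fold dilution. Increases relative to DMSO baseline scored.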

[7] = TOX21_p53_BLA_p5_viability: Viability Assessment in the Tox21 HCT-116 p53 Agonism Beta-lactamase Assay, Phase 5 (AID 2283600)
Procedure, shortened: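 After the 460/530 nm beta-lactamase measurement, the wells received an ATP-detection luciferase reagent; signal was read 30 min later at RT. Compound treatment lasted 16 h on cells pre-incubated 5 h post-seeding.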

[8] = target: Cellular tumor antigen p53 (Homo sapiens) (UniProt P04637); assay: TOX21_p53_BLA_p4_ratio: Tox21 HCT-116 p53 Agonism Beta-lactamase Assay, Ratio, Phase 4 (AID 2283601)
Procedure, shortened: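 Signal is the blue/green (460nm/530nm) ratio of cleaved versus uncleaved CCF4-AM substrate, read after 2 h substrate loading. Cells were HCT116 carrying the p53-responsive beta-lactamase reporter, dosed 16 h at 37C, 5% CO2; CellTiter-Glo measured in parallel.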

[9] = Tanguay_ZF_120hpf_MORT_legacy: (Legacy) Oregon State University Tanguay Lab 120 Hour Post-fertilization zebrafish Assay for Mortality (AID 2283633);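 for AC50: fitted as increase in binary mortality versus DMSO negative control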
Procedure, shortened: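 Static waterborne exposure from 6 to 120 hpf at 28C of single dechorionated wild-type (5D) embryos per well, 0.64% DMSO final. Death recorded present/absent by brightfield at 24 and 120 hpf.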

[10] = Tanguay_ZF_120hpf_YSE_legacy: (Legacy) Oregon State University Tanguay Lab 120 Hour Post-fertilization zebrafish Assay for Yolk Sac Edema (AID 2283634)
Procedure, shortened: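 Presence or absence of yolk sac edema was recorded at 120 hpf in surviving larvae. These were wild-type Tropical 5D embryos, chorion removed at 4 hpf, held in static exposure at 28C from 6 hpf with 0.64% DMSO vehicle.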

Measured: AC50

O=C1CCCCCN1
inactive: all assays above

Cc1ccc(N)cc1O
not listed: [7] | [10]
inactive: all other assays above

CN(C)c1ccc(N=NS(=O)(=O)O)cc1
not listed: [7]
inactive: all other assays above

CC(C)(O)c1coc(S(=O)(=O)NC(=O)Nc2c3c(cc4c2CCC4)CCC3)c1
inactive: all assays above

Cn1cnc([N+](=O)[O-])c1Sc1ncnc2nc[nH]c12
inactive: [1] | [3] | [5] | [7] | [9] | [10]
active: [2] 18.9 µM and 31.3 µM | [3] 4.91 µM | [4] 30 µM and 33.1 µM | [5] 1.62 µM | [6] 29.8 µM and 34.8 µM | [8] 22.2 µM and 34.3 µM

O=C(O)c1cc(N=Nc2ccc(S(=O)(=O)Nc3ccccn3)cc2)ccc1O
inactive: all assays above

CC(C)c1cccc(C(C)C)c1N1C(=O)c2ccc(O)cc2C1=O
active: [1] 66.7 µM | [2] 1.77 µM | [3] 74.9 µM | [5] 68.4 µM | [6] 2.05 µM | [8] 69.5 µM | [9] 26.9 µM
inactive: [4] | [10]

O=c1n(CC2CO2)c(=O)n(CC2CO2)c(=O)n1CC1CO1 (stereo not given)
inactive: [1] | [3] | [5] | [7] | [9] | [10]
active: [2] 19.6 µM and 9.81 µM and 20.5 µM | [3] 74.3 µM | [4] 26.8 µM and 19.6 µM | [5] 51.2 µM | [6] 32.2 µM and 10.7 µM and 22.6 µM | [8] 33.7 µM and 32.1 µM and 23.5 µM

O=C(OC[C@H]1O[C@@H](OC(=O)c2cc(O)c(O)c(OC(=O)c3cc(O)c(O)c(O)c3)c2)[C@H](OC(=O)c2cc(O)c(O)c(OC(=O)c3cc(O)c(O)c(O)c3)c2)[C@@H](OC(=O)c2cc(O)c(O)c(OC(=O)c3cc(O)c(O)c(O)c3)c2)[C@@H]1OC(=O)c1cc(O)c(O)c(OC(=O)c2cc(O)c(O)c(O)c2)c1)c1cc(O)c(O)c(OC(=O)c2cc(O)c(O)c(O)c2)c1
active: [1] 17.2 µM and 5.28 µM | [2] 12.9 µM and 6.14 µM | [3] 6.6 µM | [4] 11.2 µM and 5.34 µM | [5] 14.1 µM and 3.93 µM | [6] 17 µM and 10.6 µM | [8] 7.98 µM and 3.2 µM
inactive: [3] | [9] | [10]

CC1=CC(=O)CC(C)(C)C1
not listed: [10]
inactive: all other assays above

O=C1OC(=O)C2C3C=CC(C3)C12 (stereo not given)
not listed: [7]
inactive: all other assays above

CC[C@H]1OC(=O)[C@H](C)[C@@H](O[C@H]2C[C@@](C)(OC)[C@@H](O)[C@H](C)O2)[C@H](C)[C@@H](O[C@@H]2O[C@H](C)C[C@H](N(C)C)[C@H]2O)[C@](C)(O)C[C@@H](C)C(=O)[C@H](C)[C@@H](O)[C@]1(C)O
not listed: [5] | [7] | [10]
inactive: all other assays above

CC(=O)OC[C@H]1O[C@@](COC(C)=O)(O[C@H]2O[C@H](COC(C)=O)[C@@H](OC(C)=O)[C@H](OC(C)=O)[C@H]2OC(C)=O)[C@@H](OC(C)=O)[C@@H]1OC(C)=O
not listed: [7] | [8]
inactive: all other assays above

Nc1cccc(N)c1
not listed: [7]
inactive: all other assays above

C=CCCCCCCCCC(=O)O
not listed: [4] | [7]
inactive: all other assays above

CCCCC(CC)COC(=O)c1ccc(C(=O)OCC(CC)CCCC)cc1 (stereo not given)
not listed: [4] | [7]
inactive: all other assays above

CCCCCCCCCCCCc1ccccc1
not listed: [5] | [7]
inactive: all other assays above

CNS(=O)(=O)c1cc(C(=O)N2CCC(CCN3C4CCC3CC(n3c(C)nc5ccccc53)C4)(c3cccc(F)c3)CC2)c(Cl)cc1F (stereo not given)
active: [1] 26.9 µM | [3] 46.1 µM | [5] 16.2 µM
not listed: [4] | [7]
inactive: all other assays above

O=C(O)c1cccc(N(Cc2cccnc2)c2ccc(OC(F)F)c(OC(F)F)c2)c1
not listed: [7]
inactive: all other assays above

CCCCCCCCCCCCCCCO
not listed: [5] | [7] | [8]
inactive: all other assays above
